PubChem BioAssay
Active and inactive are the calls of the source. Unless noted, how the calls were made is not given here.

Tests used:
[1] = compounds altering circadian rhythm period length – cell-based, LOPAC library, luminescence reporter (AID 2774); conditions: circadian reporter cells, at 7 µM, actives lie on both sides;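 further: values are relative to mean of DMSO wells on each plate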
[2] = tested on: Hepatitis C virus NS3 helicase; assay: blockers of NS3h binding to ssDNA – biochemical, fluorescence polarization, LOPAC1280 library, primary screen (AID 687035; in the data active means inhibition above about 37%); conditions: Purified HCV NS3 helicase, Cy5-dT15 ssDNA binding fluorescence polarization; stronger effect = higher value; concentration not given here
[3] = compounds altering Cy5-DNA-NS3h complex signal – biochemical, LOPAC1280, artefact control for HCV NS3 helicase inhibitor project (AID 687037); conditions: Cy5-DNA-NS3h complex fluorescence interference counterscreen
[4] = tested on: Aerobactin synthetase IucA (Klebsiella pneumoniae, hypervirulent); assay: biochemical IucA inhibition screen of LOPAC library by absorbance (AID 1346212); conditions: IucA enzyme assay, absorbance (OD) readout; stronger effect = lower value;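 tested at 8 µM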;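 further: 100% = no compound wells and 0% = no enzyme wells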
[5] = viability loss with induced miR-34 in A549 – imaging, A549 dox-inducible miR-34, nuclei and caspase counts, primary screen (AID 1347080;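 active means compounds whose cell count with miR-34 switched on is under 0.7 times the count with it off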); conditions: A549 miR-34 inducible, Hoechst nuclei count, 48 h
[6] = blockers of cellular phospholipid synthesis – cell-based, LOPAC library, screen 4, primary screen (AID 1347384); conditions: animal cells, phospholipid biosynthesis inhibition screen; at 10 µM
[7] = galactose survival enhancers in mitochondrial complex I cybrids – cell-based, galactose medium, ATP luminescence, primary screen (AID 1645843;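 active means z-score of at least 1.8 in each of two replicates, scored against plate mean and spread of sample wells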;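 further: positive z means more ATP and so rescue of galactose-driven cybrid death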); conditions: complex I mutant cybrid cells, 72 h, stronger effect = higher value
[8] = measured here: relative caspase fold change +Dox/-Dox
[9] = measured here: total cells with miR-34 induction, stronger effect = lower value
[10] = measured here: total cells without miR-34 induction

Row | Compound | period change [1] | inhibition [2] | fluorescence ratio (interference) [3] | remaining activity [4] | fold change ([5]; stronger effect = lower value) | fold change [5, 8] | cell count [5, 9] | cell count [5, 10] | outcome [6] | z-score [7] | fold change ([5]; stronger effect = lower value, cell number ratio, induced over uninduced)
1 | NNC(=O)c1ccc(O)cc1 | 0.115 h (inactive) | 1% (inactive) | 1.1 (inactive) | 109% (inactive) | 0.976 (inactive) | 1.57 | 9790 | 10000 | inactive | 0.275 (inactive) | 
2 | C[C@]12CCC3C(CC[C@H]4C[C@H](O)CC[C@]34C)C1CC[C@@H]2C(=O)CO (stereo not given in full) | 0.065 h (inactive) | -2% (inactive) | 1 (inactive) | 121% (inactive) | 1.06 (inactive) | 0.876 | 10400 | 9790 | inactive | -0.26 (inactive) | 
3 | C[N+](C)(C)CC#CCOC(=O)Nc1cccc(Cl)c1 | 0.045 h (inactive) | -2% (inactive) | 1 (inactive) | 123% (inactive) | 0.993 (inactive) | 1.89 | 10400 | 10500 | inactive | -0.395 (inactive) | 
4 | NNC(N)=O | -0.03 h (inactive) | -3% (inactive) | 1 (inactive) | 102% (inactive) | 0.944 (inactive) | 0.77 | 10400 | 11000 | inactive | 0.4 (inactive) | 
5 | CNc1ccc2oc(C[C@H]3O[C@@]4(CC[C@H]3C)O[C@H]([C@H](C)C(=O)c3ccc[nH]3)[C@H](C)C[C@H]4C)nc2c1C(=O)O | -0.125 h (inactive) | 1% (inactive) | 1 (inactive) | 119% (inactive) | 0.828 (inactive) | 1.6 | 428 | 516 | inactive | -1.52 (inactive) | 
6 | Clc1ccc(N2CC3CCC(C2)N3)nn1 | -0.11 h (inactive) | -5% (inactive) | 1 (inactive) | 90.4% (inactive) | 1 (inactive) | 1.13 | 10400 | 10400 | inactive | -0.28 (inactive) | 
7 | COc1ccc2c(c1O)-c1cccc3c1[C@@H](C2)N(C)CC3 | -0.1 h (inactive) | -4% (inactive) | 1 (inactive) | 102% (inactive) | 0.958 (inactive) | 1.07 | 7690 | 8030 | inactive | -0.76 (inactive) | 
8 | Cc1sc2ccccc2c1CC1=NCCN1 | 0.055 h (inactive) | -3% (inactive) | 0.9 (inactive) | 99.1% (inactive) | 1.03 (inactive) | 1.95 | 9870 | 9550 | inactive | -0.09 (inactive) | 
9 | CCCn1c(=O)c2[nH]c(C3CCCC3)nc2n(CCCOC(=O)c2ccc(S(=O)(=O)F)cc2)c1=O | -0.07 h (inactive) | -3% (inactive) | 1 (inactive) | 102% (inactive) | 0.972 (inactive) | 1.12 | 6100 | 6280 | inactive | -0.865 (inactive) | 
10 | Nc1ccc(CCN2CCN(c3cccc(C(F)(F)F)c3)CC2)cc1 | 0.14 h (inactive) | -3% (inactive) | 0.9 (inactive) | 102% (inactive) | 0.992 (inactive) | 0.858 | 8520 | 8580 | inactive | -0.665 (inactive) | 
11 | Clc1cc(I)cc(Cl)c1NC1=NCCN1 | 0.11 h (inactive) | -6% (inactive) | 0.9 (inactive) | 117% (inactive) | 1.15 (inactive) | 1.05 | 11200 | 9770 | inactive | 0.175 (inactive) | 
12 | Cn1cnc(CCN)c1 | -0.12 h (inactive) | -3% (inactive) | 1 (inactive) | 125% (inactive) | 1.08 (inactive) | 1.18 | 11400 | 10500 | inactive | 0.51 (inactive) | 
13 | O=C1C=CC(=O)C=C1 | -0.065 h (inactive) | 0% (inactive) | 1 (inactive) | 109% (inactive) | 1.02 (inactive) | 1.65 | 9760 | 9540 | inactive | 0.205 (inactive) | 
14 | C#CCN[C@H](C)Cc1ccccc1 | -0.015 h (inactive) | -2% (inactive) | 1 (inactive) | 82% (inactive) | 0.962 (inactive) | 1.51 | 9640 | 10000 | inactive | 0.54 (inactive) | 
15 | C[N+]1(C)C2CCC1CC(OC(=O)c1c[nH]c3ccccc13)C2 (stereo not given) | -0.255 h (inactive) | 0% (inactive) | 1 (inactive) | 94.3% (inactive) | 0.939 (inactive) | 1.36 | 9240 | 9840 | inactive | 0.4 (inactive) | 
16 | OCc1cnc[nH]1 | 0.065 h (inactive) | 0% (inactive) | 1 (inactive) | 102% (inactive) | 0.96 (inactive) | 1.56 | 10400 | 10800 | inactive | 0.255 (inactive) | 
17 | CCCN1CCC[C@@H](c2cccc(O)c2)C1 | 0.11 h (inactive) | -3% (inactive) | 1 (inactive) | 106% (inactive) | 0.956 (inactive) | 0.986 | 9850 | 10300 | inactive | 0.185 (inactive) | 
18 | CCCN(CCC)CCc1ccc(O)c(O)c1 | -0.225 h (inactive) | 0% (inactive) | 1 (inactive) | 95.7% (inactive) | 0.99 (inactive) | 0.931 | 10100 | 10200 | inactive | 0.465 (inactive) | 

Row | Compound | period change [1] | inhibition [2] | fluorescence ratio (interference) [3] | remaining activity [4] | fold change ([5]; stronger effect = lower value) | fold change [5, 8] | cell count [5, 9] | cell count [5, 10] | outcome [6] | z-score [7] | fold change ([5]; stronger effect = lower value, cell number ratio, induced over uninduced)
19 | COc1ccc2[nH]c3c(c2c1)CCNC3 | -0.105 h (inactive) | 1% (inactive) | 0.9 (inactive) | 108% (inactive) | 1.02 (inactive) | 0.898 | 10400 | 10200 | inactive | 0.28 (inactive) | 
20 | O=S1(=O)N(CCN2CC=C(c3c[nH]c4cc(F)ccc34)CC2)c2cccc3c2N1CCC3 | 0.13 h (inactive) | 0% (inactive) | 1 (inactive) | 123% (inactive) | 1.01 (inactive) | 0.783 | 5470 | 5400 | inactive | -1.29 (inactive) | 
21 | Clc1cnc(Oc2ccc(Oc3ncc(Cl)cc3Cl)cc2)c(Cl)c1 | 0 h (inactive) | -3% (inactive) | 1 (inactive) | 94.8% (inactive) | 0.984 (inactive) | 1.88 | 9890 | 10000 | inactive | 1.21 (inactive) | 
22 | NC(Cc1cc(O)c(O)cc1O)C(=O)O (stereo not given) | 0.12 h (inactive) | 22% (inactive) | 0.9 (inactive) | 96.6% (inactive) | 1.05 (inactive) | 0.814 | 9010 | 8570 | inactive | -0.345 (inactive) | 
23 | CCCN1CC[C@@H]2c3cc(O)ccc3CC[C@@H]21 | -0.045 h (inactive) | -4% (inactive) | 0.9 (inactive) | 105% (inactive) | 1.1 (inactive) | 0.654 | 11000 | 10000 | inactive | 0.605 (inactive) | 
24 | CO[C@H]1CC=C2CCN3CCC4=C(CC(=O)OC4)[C@]23C1 | 0.065 h (inactive) | -3% (inactive) | 1 (inactive) | 103% (inactive) |  | 1.26 | 9420 | 10000 | inactive | 0.375 (inactive) | 0.939 (inactive)
25 | CC(Cc1ccc(OCC(=O)O)cc1)NCC(O)c1cccc(Cl)c1 (stereo not given) | -0.08 h (inactive) | -4% (inactive) | 1 (inactive) | 122% (inactive) | 1.04 (inactive) | 2.14 | 11000 | 10600 | inactive | 0.62 (inactive) | 
26 | CC(C)NP(=O)(NC(C)C)OP(=O)(NC(C)C)NC(C)C | 0.055 h (inactive) | -5% (inactive) | 1 (inactive) | 90.6% (inactive) | 0.945 (inactive) | 1.32 | 9680 | 10200 | inactive | 0.25 (inactive) | 
27 | CN(N=O)c1ccc(O)c(O)c1 | -0.025 h (inactive) | 27% (inactive) | 0.9 (inactive) | 85.2% (inactive) | 1.13 (inactive) | 0.905 | 9750 | 8640 | inactive | 0.2 (inactive) | 
28 | CC(N)[C@H](O)c1ccc(O)c(O)c1 (stereo not given in full) | -0.05 h (inactive) | 0% (inactive) | 1 (inactive) | 122% (inactive) | 0.943 (inactive) | 1.34 | 10200 | 10800 | inactive | -0.925 (inactive) | 
29 | CCCN1CCC[C@H](c2cccc(O)c2)C1 | -0.035 h (inactive) | -3% (inactive) | 1 (inactive) | 98.7% (inactive) | 1 (inactive) | 1.94 | 9710 | 9700 | inactive | 0.32 (inactive) | 
30 | CNCCc1ccc(O)c(O)c1 | 0 h (inactive) | -2% (inactive) | 1 (inactive) | 115% (inactive) | 1.01 (inactive) | 1.35 | 9960 | 9850 | inactive | -0.945 (inactive) | 
31 | CP(=O)(O)C1=CCNCC1 | 0.005 h (inactive) | -5% (inactive) | 1 (inactive) | 95.4% (inactive) | 0.981 (inactive) | 1.49 | 9760 | 9940 | inactive | 0.2 (inactive) | 
32 | c1ccc2c(N3CCNCC3)cccc2c1 | 0.19 h (inactive) | -1% (inactive) | 1 (inactive) | 77.2% (inactive) | 0.966 (inactive) | 1.06 | 8750 | 9060 | inactive | -0.255 (inactive) | 
33 | Ic1ccccc1CNC1C2CCN(CC2)C1C(c1ccccc1)c1ccccc1 (stereo not given) | 0.145 h (inactive) | -8% (inactive) | 0.9 (inactive) | 98.2% (inactive) | 0.485 (active) | 0.281 | 329 | 679 | inactive | -1.29 (inactive) | 
34 | CCCN1CCc2cccc3c2[C@H]1Cc1ccc(O)c(O)c1-3 | 0.32 h (inactive) | -3% (inactive) | 1 (inactive) | 109% (inactive) | 1.06 (inactive) | 0.965 | 7250 | 6850 | inactive | -1.03 (inactive) | 
35 | CNCCc1c[nH]c2ccc(O)cc12 | 0.02 h (inactive) | -6% (inactive) | 0.9 (inactive) | 121% (inactive) | 1.03 (inactive) | 1.46 | 10900 | 10600 | inactive | 0.2 (inactive) | 
